Experimental data: PubChem BioAssay (EPA / NIEHS)
Results filed as inconclusive are left out. Active and inactive are the calls of the source. Rule for the calls, unless noted: active = hit-call score of the fitted dose curve at least 0.9, where 1 is the maximum; inactive = score below 0.9.

Tests used:
[1] = target: rat Serotonin Transporter (SERT), Slc6a4 (gene 25553) (UniProt P31652); experiment: NVS_TR_rSERT: NovaScreen (NVS) Transporter Assay for rat Serotonin Transporter (SERT) (AID 2283375; active = hit-call score of the fitted dose curve at least 0.9, where 1 is the maximum)
rat Serotonin Transporter (SERT), Slc6a4 (gene 25553), sequence (P31652 whole entry, looked up): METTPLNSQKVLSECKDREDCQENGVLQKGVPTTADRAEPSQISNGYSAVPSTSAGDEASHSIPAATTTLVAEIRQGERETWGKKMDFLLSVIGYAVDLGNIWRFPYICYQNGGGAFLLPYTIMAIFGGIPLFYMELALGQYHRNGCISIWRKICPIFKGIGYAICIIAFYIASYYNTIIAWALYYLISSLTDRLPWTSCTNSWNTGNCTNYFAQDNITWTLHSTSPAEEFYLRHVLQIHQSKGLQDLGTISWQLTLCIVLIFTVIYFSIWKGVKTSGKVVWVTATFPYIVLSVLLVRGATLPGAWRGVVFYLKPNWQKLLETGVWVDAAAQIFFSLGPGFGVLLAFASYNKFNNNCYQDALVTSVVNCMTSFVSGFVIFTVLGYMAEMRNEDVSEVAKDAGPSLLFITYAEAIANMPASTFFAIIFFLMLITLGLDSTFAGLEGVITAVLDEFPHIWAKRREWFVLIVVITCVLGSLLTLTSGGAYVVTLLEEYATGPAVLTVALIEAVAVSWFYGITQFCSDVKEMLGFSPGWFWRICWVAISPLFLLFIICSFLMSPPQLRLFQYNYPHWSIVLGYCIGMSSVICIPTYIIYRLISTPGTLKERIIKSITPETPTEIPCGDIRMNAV
Procedure, shortened: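 Using rat forebrain membrane SERT, test chemicals compete with a radioligand for 1 hour, and bound counts are taken by filter-based scintillation. Screening starts at 25 uM in duplicate, followed by concentration series for actives.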

[2] = IUF_NPC1b_proliferation_BrdU_72hr: Leibniz Research Institute for Environmental Medicine (IUF) 72-hour Neural Progenitor Cell Bromodeoxyuridine (BrdU) Proliferation Assay (NPC1b) (AID 2284207)
Procedure, shortened: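 Human fetal cortex-derived (GW 16-19) neural progenitor spheres, 0.25-0.35 mm, one per well in EGF/FGF proliferation medium, exposed to compound for 72 h at 37C, pH 7.2-7.6. BrdU incorporation over the final 16 h read by luminescence ELISA, relative to DMSO.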

[3] = IUF_NPC1a_proliferation_area_72hr: Leibniz Research Institute for Environmental Medicine (IUF) 72-hour Neural Progenitor Cell Proliferation Area Assay (NPC1a) (AID 2284208)
Procedure, shortened: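 Measured in 3D suspension: each well held one primary hNPC sphere grown with EGF and FGF at pH 7.2-7.6. Compound stayed on for 72 h, then area was imaged; spheres lacking growth factors defined reduced proliferation.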

[4] = IUF_NPC1_viability_72hr: Viability Assessment at 72 hours in the Leibniz Research Institute for Environmental Medicine (IUF) Neural Progenitor Cell Proliferation Assay (NPC1) (AID 2284209)
Procedure, shortened: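 Viability was measured by resazurin-to-resorufin fluorescence (alamar blue) after 72 h of continuous exposure without compound renewal. Each well held one hNPC sphere (gestational week 16-19 fetal cortex, 0.25-0.35 mm) cultured in EGF/FGF proliferation medium at 37C and pH 7.2-7.6.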

[5] = IUF_NPC2c_oligodendrocyte_migration_120hr: Leibniz Research Institute for Environmental Medicine (IUF) 120-hour Neural Progenitor Cell Migration Assay for Oligodendrocyte Migration (NPC2c) (AID 2284297);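 note: O4-positive oligodendrocyte migration distance divided by radial glia migration distance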
Procedure, shortened: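 Using fetal brain neural progenitor spheres differentiating in N2 medium at 37C, compounds were present for 120 h. Oligodendrocyte migration distance, normalized to radial glia migration, was measured from imaged O4 staining.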

[6] = IUF_NPC2a_radial_glia_migration_120hr: Leibniz Research Institute for Environmental Medicine (IUF) 120-hour Neural Progenitor Cell Migration Assay for Radial Glia Migration (NPC2a) (AID 2284298)
Procedure, shortened: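 Exposure of 0.3 mm primary hNPC spheres runs day 0 to 120 h with a half-volume medium change at day 3. Fixed cells get Hoechst staining; high-content analysis of nuclear positions yields radial glia migration distance per well, compared against DMSO controls.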

[7] = IUF_NPC2a_radial_glia_migration_72hr: Leibniz Research Institute for Environmental Medicine (IUF) 72-hour Neural Progenitor Cell Migration Assay for Radial Glia Migration (NPC2a) (AID 2284299)
Procedure, shortened: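 Radial glia migration (µm, sphere core edge to migration front, four directions averaged) from brightfield images at 72 h; hNPC spheres differentiating on PDL/laminin in N2 medium, compound exposure at 7 concentrations from plating.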

[8] = IUF_NPC2b_neuronal_migration_120hr: Leibniz Research Institute for Environmental Medicine (IUF) 120-hour Neural Progenitor Cell Migration Assay for Neuron Migration (NPC2b) (AID 2284300)
Procedure, shortened: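 Fetal human NPC spheres migrate on PDL/laminin during 120 h compound treatment; neuronal migration distance, glia-normalized, scored versus DMSO control.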

[9] = IUF_NPC3_neuronal_differentiation_120hr: Leibniz Research Institute for Environmental Medicine (IUF) 120-hour Neuronal Differentiation Assay (NPC3) (AID 2284301)
Procedure, shortened: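 Value is percent TUBB3-positive neurons among Hoechst-stained nuclei in the migration area, scored by trained CNN after 120 h differentiation. Primary hNPC spheres on poly-D-lysine/laminin, N2 medium, continuous dosing from day 0, half-refeed day 3; DMSO reference.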

[10] = IUF_NPC4_neurite_length_120hr: Leibniz Research Institute for Environmental Medicine (IUF) 120-hour Neuronal Morphology Assay for Neurite Length (NPC4) (AID 2284302)
Procedure, shortened: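 Neurite length, the mean in um across TUBB3-stained neurons, is derived by skeletonization of high-content images after 120 h differentiation. Compound exposure, 7 concentrations plus solvent control, ran from plating of hNPC spheres on poly-D-lysine/laminin, with medium half-replaced on day 3.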

[11] = IUF_NPC5_oligodendrocyte_differentiation_120hr: Leibniz Research Institute for Environmental Medicine (IUF) 120-hour Oligodendrocyte Differentiation Assay (NPC5) (AID 2284304; active = hit-call score of the fitted dose curve at least 0.9, where 1 is the maximum;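 note: primary human fetal neural progenitor spheres plated to migrate and differentiate; share of O4-positive cells among Hoechst nuclei found by CNN image analysis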)
Procedure, shortened: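 After plating on poly-D-lysine/laminin, fetal-derived hNPC spheres differentiated for 120 h at 37C in compound-containing N2 medium, refreshed by half on day 3. O4 immunostaining over Hoechst nuclei in the migration zone gave oligodendrocyte percentage relative to DMSO.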

[12] = IUF_NPC4_neurite_area_120hr: Leibniz Research Institute for Environmental Medicine (IUF) 120-hour Neuronal Morphology Assay for Neurite Area (NPC4) (AID 2284305; active = hit-call score of the fitted dose curve at least 0.9, where 1 is the maximum)
Procedure, shortened: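 Neurite area (pixels, nuclei excluded) of TUBB3-positive neurons from hNPC spheres differentiating 5 days under continuous exposure at 37 C, 5% CO2. High-content imaging; loss of signal versus DMSO control across 7 concentrations.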

[13] = IUF_NPC2-5_cytotoxicity_72hr: Cytotoxicity Assessment at 72 hours in the Leibniz Research Institute for Environmental Medicine (IUF) Neural Progenitor Cell Migration and Differentiation Assay for Cytotoxicity (NPC2-5) (AID 2284306; active = hit-call score of the fitted dose curve at least 0.9, where 1 is the maximum;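 note: LDH release into supernatant measured by resorufin fluorescence marking membrane damage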)
Procedure, shortened: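 Membrane-integrity cytotoxicity at 72 h, read as LDH-driven resorufin fluorescence in supernatant. hNPC spheres from fetal cortex differentiate on coated plates in N2 medium, 37C, 5% CO2; seven serial compound concentrations plus solvent control (DMSO ≤0.1%).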

[14] = IUF_NPC2-5_cytotoxicity_120hr: Cytotoxicity Assessment at 120 hours in the Leibniz Research Institute for Environmental Medicine (IUF) Neural Progenitor Cell Migration and Differentiation Assay (NPC2-5) (AID 2284307; active = hit-call score of the fitted dose curve at least 0.9, where 1 is the maximum)
Procedure, shortened: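 Membrane-integrity loss is quantified by LDH in supernatant after five days of exposure of migrating, differentiating human fetal NPC spheres; seven serially diluted concentrations are tested with DMSO kept at or below 0.1%.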

[15] = IUF_NPC2-5_cell_number_120hr: Cell Number Assessment at 120 hours in the Leibniz Research Institute for Environmental Medicine (IUF) Neural Progenitor Cell Migration and Differentiation Assay (NPC2-5) (AID 2284308);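 note: count of Hoechst-stained nuclei in migration zone around plated human neural progenitor spheres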
Procedure, shortened: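 Seven-point serial dilutions plus solvent control were applied to plated 0.3 mm hNPC spheres at differentiation start, with medium half-replaced at day 3. Nuclei positive for Hoechst in the migration zone were enumerated at 120 h.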

[16] = IUF_NPC2-5_viability_120hr: Viability Assessment at 120 hours in the Leibniz Research Institute for Environmental Medicine (IUF) Neural Progenitor Cell Migration and Differentiation Assay (NPC2-5) (AID 2284312)
Procedure, shortened: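 Alamar blue resorufin fluorescence read after 5 days of differentiation, with compound present from day 0 and replenished at day 3. Primary hNPC spheres on laminin-coated plates, 37C; seven concentrations plus solvent control, fitted against DMSO.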

[17] = CCTE_Mundy_HCI_iCellGluta_NOG_NeuriteLength: CCTE's Neurite Outgrowth Assay in iCellGluta cells for Neurite Length, Mundy Lab (AID 2284318; active = hit-call score of the fitted dose curve at least 0.9, where 1 is the maximum)
Procedure, shortened: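 Automated high-content imaging of betaIII-tubulin (Alexa Fluor-488) and Hoechst-stained cells gave neurite length, normalized to the DMSO baseline.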

[18] = IUF_NPC1_cytotoxicity_72hr: Cytotoxicity Assessment at 72 hours in the Leibniz Research Institute for Environmental Medicine (IUF) Neural Progenitor Cell Proliferation Assay (NPC1) (AID 2284332; active = hit-call score of the fitted dose curve at least 0.9, where 1 is the maximum;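 note: rising LDH signal means more cytotoxicity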)
Procedure, shortened: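 Cytotoxicity by LDH membrane-integrity assay on medium supernatants, fluorescence via resazurin reduction, after 3-day single exposure of primary hNPC spheres at 37C, pH 7.2-7.6 with growth factors. Fitted upward against baseline.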

[19] = CCTE_Mundy_HCI_iCellGluta_NOG_NeuronCount: CCTE's Neurite Outgrowth Assay in iCellGluta cells for Neuron Count, Mundy Lab (AID 2284340; active = hit-call score of the fitted dose curve at least 0.9, where 1 is the maximum;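 note: cells fixed about 48 h after compound addition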)
Procedure, shortened: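 Neuron count read by automated high-content imaging of Hoechst 33342 and betaIII-tubulin/Alexa Fluor-488 labelling in human iPSC glutamatergic neurons. Activity fitted relative to DMSO.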

[20] = CCTE_Mundy_HCI_iCellGluta_NOG_NeuriteCount: CCTE's Neurite Outgrowth Assay in iCellGluta cells for Neurite Count, Mundy Lab (AID 2284342; active = hit-call score of the fitted dose curve at least 0.9, where 1 is the maximum;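 note: chemical exposure about 48 hours starting 2 hours after plating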)

Measured: AC50

CN(C)CCC(c1ccc(Cl)cc1)c1ccccn1 (stereo not given)
active: [1] 2950 nM
inactive: all other assays above
